PME-1 primary – PME-1 (human) inhibition; recombinant PME-1, FP-Rh probe fluorescence polarization; actives 0.53% (n = 320,000); AID 2130; inhibition, % at 5.9 µM; Q9Y570;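 active means inhibition above the campaign mean of all compounds plus 3 SD, cut at about 26% in these data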;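 further: competitive labeling of PME-1 active site by serine hydrolase directed probe; 0% = PME-1 with DMSO and 100% = wells lacking PME-1 enzyme; inhibitors block probe labeling so polarization falls and inhibition rises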
pPAFAH inh – pPAFAH (human) enzyme inhibition | Q13093 | recombinant pPAFAH, FP-rhodamine probe fluorescence polarization | inhibition, % at 3.39 µM | actives 1.5% (n = 330,000);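 active means inhibition above the mean inhibition across the screen plus 3 SD, cut at about 25% in these data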;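 further: inhibitors block binding of the rhodamine activity-based probe so polarization drops; 0% = enzyme with DMSO and 100% = wells lacking pPAFAH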
GSTO1 inh – GSTO1 inhibition, counter-screen for RBBP9 inhibitors; P78417; recombinant GSTO1, activity-based probe fluorescence polarization; inhibition, % at 5.96 µM; actives 1.1% (n = 300,000);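 active means inhibition above the campaign mean inhibition plus 3 SD, cut at about 35% in these data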;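 further: 0% = GSTO1-1 with DMSO and 100% = wells lacking GSTO1-1 enzyme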
Target sequence (P78417 whole entry, looked up): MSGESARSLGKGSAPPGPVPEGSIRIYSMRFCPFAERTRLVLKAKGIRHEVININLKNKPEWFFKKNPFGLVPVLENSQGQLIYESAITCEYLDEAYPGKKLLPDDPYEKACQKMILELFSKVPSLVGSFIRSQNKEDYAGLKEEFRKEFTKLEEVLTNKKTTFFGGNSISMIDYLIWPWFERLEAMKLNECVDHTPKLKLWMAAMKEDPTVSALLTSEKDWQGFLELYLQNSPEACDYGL
Fam108B counter – counter-screen for RBBP9 inhibitors: inhibitors of mouse Fam108B | AID 1947 | actives 0.33% (n = 300,000) | inhibition, % at 9.51 µM | recombinant Fam108B, FP-Rh probe fluorescence polarization;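 active means inhibition above the screen mean inhibition plus 3 SD, computed separately per campaign, cut at about 18% in these data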;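 further: inhibitors lower polarization as less probe binds the enzyme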
PAD4 inh – PAD4 (human) enzyme inhibition | AID 485272 | actives 0.41% (n = 330,000) | recombinant PAD4, RCA probe fluorescence polarization | inhibition, % at 6.36 µM;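 active means percent inhibition above a cutoff equal to the mean of all tested compounds plus 3 SD, cut at about 15% in these data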;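 further: 0% = PAD4 with RCA probe and DMSO and 100% = probe without PAD4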
Fam108b confirm – confirmation of mouse Fam108b serine hydrolase inhibitors; AID 1978; actives 44% (n = 930); recombinant Fam108b, FP-Rh probe fluorescence polarization; inhibition, % at 9.51 µM; shares compounds with Fam108B counter;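 active means inhibition above a limit from the primary screen, the mean over all compounds plus 3 SD, cut at about 19% in these data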;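 further: 0% = median of active Fam108b wells and 100% = catalytically dead S170A mutant; inhibitors free the probe so polarization falls as inhibition rises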
Fam108b ABPP HTS – inhibits mouse Fam108b in gel-based ABPP. recombinant Fam108b, fluorophosphonate probe. AID 588649. shares compounds with Fam108B counter. inhibition, % at 20 µM. actives 44% (n = 260); in the data active means inhibition above about 40%
Active calls of the source: *; nt = no result shown. Rows were chosen to be rich in hits. Some 2.3% of all compounds tested hit in one or more screens of this group.

SMILES	PME-1 primary	pPAFAH inh	GSTO1 inh	Fam108B counter	PAD4 inh	Fam108b confirm	others
CO/N=C(\C(=O)O)c1csc(NN=C(C)C)n1	1	11	8	5	-7	nt
Oc1ccc(Br)cc1C=Nc1ccc(Cl)cc1	-3	-4	1	-3	-3	nt
COc1ccc(OCC(=O)N/N=C(\C)CC(=O)Nc2cccc([N+](=O)[O-])c2)cc1	3	7	4	-2	-2	nt
O=[N+]([O-])c1cccc(-c2csc(N/N=C/c3cccc(O)c3)n2)c1	11	8	-10	32*	-2	31*
COc1cccc2[nH]c3c(N4CCN(Cc5ccc6c(c5)OCO6)CC4)ncnc3c12	20	15	1	4	-4	nt
CN(C)c1ccc(N=Cc2nc(-c3ccccc3)oc2OC(=O)c2ccccc2)cc1	1	-2	2	-8	-3	nt
Cc1cc(C(=O)CSc2nnnn2C)c(C)n1Cc1ccco1	0	1	3	-3	-3	nt
O=C(COc1ccc(Br)cc1)OCCN1CCCCC1	1	5	-1	1	2	nt
CC(=O)NCCNC(=O)c1ccc(CSc2nc3ccccc3s2)cc1	0	-1	-6	0	0	nt
COc1ccc(C2=NN(S(C)(=O)=O)C(c3ccc4nccnc4c3)C2)cc1 (stereo unspecified)	1	0	8	-1	1	nt
COC(=O)N/N=C/c1cc(N=Nc2ccccc2Cl)ccc1O	-2	0	-3	22*	-1	-3
CN(C)S(=O)(=O)c1cccc(NC(=O)COC(=O)c2cc(-c3cccc(Br)c3)nc3ccccc23)c1	5	6	-36	31*	-1	60*	Fam108b ABPP HTS=90*
CNC(=O)c1cc2c(=O)n3cccc(C)c3nc2n(C(C)C)c1=N	-1	0	-1	0	-7	nt
NC(=O)c1ccc(NC(=O)CNC(c2ccccc2)c2ccccc2)cc1	1	10	-4	-5	-2	nt
Cc1cccc(NC(=O)/C(C#N)=C/c2ccc(Cl)cc2)n1	4	16	27	19*	7	-1
CCOC(=O)c1c(C)[nH]c(C(=O)N/N=C\c2ccccc2O)c1C	4	11	-11	19*	4	-10
Cc1cccc(C)c1NC(=O)Cn1c(CN2CCCCC2)nc2ccccc2c1=O	-7	-6	10	21*	1	2
Cc1ccc(/C=C/C(=O)Nc2ccccc2C(N)=O)cc1	-125	1	-4	-1	-1	nt
CCN1C(=O)CC(Sc2ccccc2C(=O)O)C1=O (stereo unspecified)	-3	0	19	6	3	nt
O=C(Nc1ccc(Cl)cc1)Nc1ccc2c(c1)N1CCN=C1S2	20	12	-3	22*	6	10
COc1ccc(CCn2c(C)cc(C(=O)COC(=O)c3ccc(NC(=O)CC#N)cc3)c2C)cc1	-41	10	-60	-37	2	nt
COc1ccc(CNC(=O)CSCc2ccccc2Cl)cc1	2	5	2	1	-2	nt
O=C(OC(C(=O)NCc1ccco1)c1ccc(Cl)cc1)c1cccs1 (stereo unspecified)	-3	6	15	2	-4	nt
Cn1c2ccccc2c2cc(C=NNC(=O)c3cc(O)ccc3O)ccc21	nt	nt	nt	nt	nt	nt	Fam108b ABPP HTS=85*
CC1=CC(C#N)(C#N)C(C#N)(C#N)C(c2ccccc2)N1 (stereo unspecified)	50*	18	32	43*	2	-2
O=C(COC(=O)c1ccc([N+](=O)[O-])s1)Nc1ccc(F)cc1	8	12	nt	nt	-1	nt
CCN(CC)S(=O)(=O)c1ccc(Nc2nc3ccccc3n3nnnc23)cc1	10	6	-35	26*	-9	13
O=C(Nc1nc(-c2ccccc2)cs1)c1ccccc1NS(=O)(=O)c1ccc(F)cc1	18	22	-57	24*	-8	6
NS(=O)(=O)c1ccc(Nc2nc(-c3ccc(O)cc3O)cs2)cc1	12	27*	8	23*	-3	99*	Fam108b ABPP HTS=35

Screening data from PubChem.
